# Experimental data from PubChem BioAssay.
# Activity calls are given as the source filed them.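 The calls were made as follows, unless noted: active = NADPH fluorescence slope more negative than the mean of all samples by about 3 SD, 99.7% confidence; inactive = the rest.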
# Tests used:
# [1] = inhibitors of TNFa-induced NFkB p65 translocation, primary screen, imaging, HUVEC, MLSMR starter and 10KST1 sets (AID 438;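 active = inhibition above 20% together with a positive visual image hit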;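 also: compound added about 3h40 before a 20 min TNFalpha stimulation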;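 as to inhibition: signal is the nuclear over cytoplasmic p65 intensity ratio per well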); conditions: HUVEC TNFa-induced p65 nuclear translocation; cell count: measured here: nuclei count (cytotoxicity indicator), at 2.08 µM; inhibition: at 2 µM, stronger effect = higher value, 0% TNFa-plus-vehicle, 100% no-TNFa wells
# [2] = reduction of polyQ htt aggregates in cells – imaging, exon1htt(103Q)mCFP cells, high-content imaging, primary screen (AID 483;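 active = visual image review flags a hit and inhibition of aggregation exceeds 20%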;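 also: compound exposure lasted 3 days before fixation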;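 as to nuclei count: percent of the per-plate median nuclei count of sample wells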); conditions: exon1htt(103Q)mCFP cell line, aggregate imaging, at 2 µM; inhibition of aggregation: stronger effect = higher value; nuclei count: measured here: cell count, toxicity
# [3] = endothelial E-selectin expression blockers – imaging, HUVEC, immunofluorescence, MLSMR starter and 10KST1 sets, primary screen (AID 487;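 active = visually confirmed hit in the image check and inhibition above 20%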;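 as to inhibition: signal is fraction of cell area covered by stained E-selectin grains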;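 as to nuclei count: 100% = median nuclei count of all wells on the same plate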); conditions: HUVEC TNFalpha-induced E-selectin immunofluorescence imaging, at 2 µM; inhibition: stronger effect = higher value; nuclei count: measured here: cell number, toxicity
# [4] = target: Voltage-gated potassium channel subunit beta-2 (Rattus norvegicus) (UniProt P62483); assay: inhibitors of rat Kvbeta2 reductase activity – biochemical, NADPH fluorescence, primary screen (AID 622;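 active = fluorescence slope higher than the sample average by over 3 SD, cut at about -0.22 in these data, passing the limit was not always enough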;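 also: slope of raw intensity against log time taken from 70 to 1610 s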); conditions: recombinant KvBeta, 4-cyanobenzaldehyde reduction, at 10 µM, stronger effect = higher value
# Sequence of Voltage-gated potassium channel subunit beta-2 (Rattus norvegicus) (P62483 whole entry, looked up): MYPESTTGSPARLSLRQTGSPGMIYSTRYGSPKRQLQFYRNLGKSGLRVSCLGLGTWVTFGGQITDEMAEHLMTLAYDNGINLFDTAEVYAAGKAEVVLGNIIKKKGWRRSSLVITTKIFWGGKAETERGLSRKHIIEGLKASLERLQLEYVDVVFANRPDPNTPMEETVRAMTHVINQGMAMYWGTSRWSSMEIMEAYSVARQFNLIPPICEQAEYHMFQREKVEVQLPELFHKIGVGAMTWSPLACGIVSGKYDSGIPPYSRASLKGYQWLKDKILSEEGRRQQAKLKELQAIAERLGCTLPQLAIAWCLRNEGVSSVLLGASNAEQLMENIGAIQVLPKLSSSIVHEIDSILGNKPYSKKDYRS
# [5] = target: Voltage-gated potassium channel subunit beta-2 (Rattus norvegicus) (UniProt P62483); assay: enhancers of rat Kvbeta2 NADPH turnover – biochemical, NADPH fluorescence, primary screen (AID 623); conditions: Recombinant KvBeta, NADPH fluorescence decrease slope, 10 min; at 10 µM; stronger effect = lower value;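 also: fluorescence intensity change per second fitted from 20 to 320 s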
# [6] = target: Alpha-2C adrenergic receptor (Homo sapiens) (UniProt P18825); assay: compounds altering alpha2C-coupled GIRK flux – cell-based, HEK293 alpha2C/GIRK1/2, thallium flux, primary screen (AID 624;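 active = fluorescence slope after compound addition differing from the mean of all screened samples at 99.7% confidence, in either direction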;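 also: slope of fluorescence ratio to pre-addition baseline per second over 15 to 24 s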); conditions: thallium flux BTC fluorescence, at 10 µM, actives lie on both sides
# Sequence of Alpha-2C adrenergic receptor (Homo sapiens) (P18825 whole entry, looked up): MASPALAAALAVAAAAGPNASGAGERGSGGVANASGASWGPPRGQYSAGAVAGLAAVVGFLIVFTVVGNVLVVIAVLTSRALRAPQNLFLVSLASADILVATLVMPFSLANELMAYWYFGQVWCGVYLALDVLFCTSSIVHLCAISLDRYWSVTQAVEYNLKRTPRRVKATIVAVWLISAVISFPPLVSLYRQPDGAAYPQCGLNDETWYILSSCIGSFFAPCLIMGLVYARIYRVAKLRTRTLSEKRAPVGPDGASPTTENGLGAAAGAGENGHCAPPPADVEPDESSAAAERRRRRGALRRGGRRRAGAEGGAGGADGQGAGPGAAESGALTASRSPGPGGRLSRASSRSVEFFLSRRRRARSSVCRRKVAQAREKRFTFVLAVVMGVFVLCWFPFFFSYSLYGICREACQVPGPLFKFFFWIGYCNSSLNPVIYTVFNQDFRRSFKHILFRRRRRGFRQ
# [7] = blockers of RIG-like receptor reporter activation – cell-based, Sendai virus stimulus, luciferase, 10K MLSCN set, TLR/RLR signaling modifier project, primary screen (AID 602276;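 active = inhibition at or above 50% at 10 µM; inactive = inhibition below 50%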;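 also: firefly luciferase from ISG56 promoter only with Renilla not read in this screen; 0% = Sendai virus plus DMSO and 100% = medium plus DMSO without virus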); conditions: HEK293 RL24 IRF3 luciferase reporter, at 10 µM, stronger effect = higher value
# [8] = TLR3 IRF3 reporter activation blockers – cell-based, poly I:C stimulus, luciferase, 10K MLSCN set, primary screen (AID 602277;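 active = inhibition of the reporter signal at or above 50%; inactive = inhibition below 50%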); conditions: HEK293-TLR3 RL24 IRF3 luciferase reporter, at 10 µM, stronger effect = higher value
Compound,cell count [1],inhibition [1],inhibition of aggregation [2],nuclei count [2],inhibition [3],nuclei count [3],fluorescence slope [4],NADPH fluorescence slope [5],slope [6],inhibition [7],inhibition [8]
CCCSCCCNC(=O)Cn1cc2c(n1)CCC(C)C2 (stereo not drawn),652,-3.3% (inactive),3.5% (inactive),92%,21.4% (inactive),103%,-0.615 (inactive),-2.5e-05 (inactive),0.00719 (inactive),-8.61% (inactive),10.5% (inactive)
CCOC(=O)CSc1ncnc2c1cnn2-c1ccc(C)cc1,296,2.4% (inactive),-24.2% (inactive),108%,-3.4% (inactive),129%,-0.581 (inactive),-2e-05 (inactive),0.00447 (inactive),22.8% (inactive),21.8% (inactive)
CC(C)NC(=O)c1ccc2c(c1)nnn2C,836,8.2% (inactive),4.8% (inactive),104%,-59.5% (inactive),116%,-0.471 (inactive),2.3e-05 (inactive),0.0055 (inactive),-4.12% (inactive),11.6% (inactive)
Cc1cccc(N2CCN(C(=O)C3CCCN(S(=O)(=O)c4c(C)noc4C)C3)CC2)c1C (stereo not drawn),599,-2.3% (inactive),-11.6% (inactive),102%,-85.1% (inactive),125%,-0.571 (inactive),-2.7e-05 (inactive),0.00588 (inactive),8.68% (inactive),1.25% (inactive)
CCOC(=O)c1c(-c2ccc(C)o2)csc1NC(=O)COC(=O)c1cccs1,478,-7.8% (inactive),10% (inactive),66.4%,-41.5% (inactive),113%,-0.403 (inactive),-5.7e-05 (inactive),0.00798 (inactive),7.28% (inactive),15.5% (inactive)
Cc1cccc(NC2SC(=O)N(c3ccccc3)C2=O)c1 (stereo not drawn),152,-14.3% (inactive),11.5% (inactive),92.8%,26.4% (inactive),80.9%,-0.377 (inactive),5.7e-06 (inactive),0.00476 (inactive),-2.7% (inactive),-12.1% (inactive)
COc1cc(C(=O)Nc2cccc(-c3nc4cc(C)ccc4o3)c2)cc(OC)c1OC,507,7% (inactive),-1.2% (inactive),90.7%,-126% (inactive),126%,-0.582 (inactive),-3.2e-05 (inactive),0.0093 (inactive),0.465% (inactive),-22.5% (inactive)
CC(C)(C)Cc1nc(-c2ccccn2)no1,379,0.8% (inactive),-13.5% (inactive),109%,-71.1% (inactive),115%,-0.44 (inactive),-2.3e-05 (inactive),0.00439 (inactive),-5.86% (inactive),-18.2% (inactive)
Nn1c(SCC(=O)Nc2ccc3c(c2)OCO3)nnc1C1CC1,363,4.8% (inactive),0.8% (inactive),100%,-16% (inactive),111%,-0.574 (inactive),-5.7e-05 (inactive),0.00672 (inactive),4.52% (inactive),17.1% (inactive)
Cc1[nH]nc2c1C(=O)CCC2,639,10.7% (inactive),27.4% (inactive),96.1%,14.9% (inactive),95.1%,-0.366 (inactive),-3.1e-05 (inactive),0.00524 (inactive),-1.33% (inactive),0.12% (inactive)
COc1ccc(Cn2nnnc2C(c2ccccc2OC)N2CCC(C(N)=O)CC2)cc1 (stereo not drawn),315,4.4% (inactive),6.9% (inactive),74.4%,-39.5% (inactive),114%,-0.604 (inactive),-4.2e-05 (inactive),0.00453 (inactive),10.7% (inactive),25.5% (inactive)
CCSc1nnc(NC(=O)c2ccccn2)s1,351,2.9% (inactive),13.2% (inactive),85.6%,21.4% (inactive),102%,-0.583 (inactive),3.3e-06 (inactive),0.00493 (inactive),4.15% (inactive),15.7% (inactive)
COc1ccc(CCNC(=O)C2CCN(C(=O)N(C)C)CC2)cc1OC,618,0.9% (inactive),3.5% (inactive),44.3%,-74.3% (inactive),106%,-0.386 (inactive),-1.9e-05 (inactive),0.00486 (inactive),6.71% (inactive),-1.45% (inactive)
COc1cc2c(C#N)c(N3CCOCC3)nc(N)c2c(N)n1,694,-7.8% (inactive),-18.2% (inactive),117%,-22.5% (inactive),114%,-0.0448 (inactive),-2.1e-06 (inactive),0.00579 (inactive),15.2% (inactive),46.9% (inactive)
Cc1nc2cc(C(=O)O)ccc2n1-c1ccc(F)cc1F,672,-1.5% (inactive),-2.2% (inactive),99.5%,-12.5% (inactive),116%,-0.527 (inactive),-4.1e-05 (inactive),0.00687 (inactive),4.77% (inactive),27.2% (inactive)
O=S(=O)(NCc1ccc(Cl)cc1)c1cnc[nH]1,468,5% (inactive),-5.7% (inactive),96.7%,-182% (inactive),129%,-0.538 (inactive),-2e-05 (inactive),0.00614 (inactive),-8.39% (inactive),-18.3% (inactive)
CC1=CC2=C(OC1N(C)C)c1cccc3cccc(c13)C2=O (stereo not drawn),277,23.4% (active),3.4% (inactive),96.5%,46.7% (inactive),100%,-0.493 (inactive),2e-06 (inactive),0.00351 (inactive),5.12% (inactive),-3.5% (inactive)
N=c1c(C(=O)NCc2ccc3c(c2)OCO3)cc2c(=O)n3ccccc3nc2n1Cc1cccnc1,690,-5.2% (inactive),-21.7% (inactive),72.7%,-18.5% (inactive),109%,-0.427 (inactive),3.2e-05 (inactive),0.00617 (inactive),13.3% (inactive),23.4% (inactive)
Cc1cc(C)cc(NC(=O)CSc2nnc(Cc3cccn3C)n2-c2ccc(F)cc2)c1,479,4% (inactive),36.9% (inactive),12.9%,39.4% (inactive),96.5%,-0.519 (inactive),-2e-05 (inactive),0.00611 (inactive),13.7% (inactive),25.8% (inactive)
CCCCS(=O)(=O)NC1=NCN(CCOC(=O)c2ccccc2)CN1,305,0.8% (inactive),5.7% (inactive),116%,-50.4% (inactive),112%,-0.496 (inactive),-4.1e-05 (inactive),0.0043 (inactive),13.9% (inactive),20.7% (inactive)
COC(=O)c1ccccc1NC(=O)c1ccc(-c2ccccc2F)o1,516,-5.3% (inactive),-24.1% (inactive),111%,-37.1% (inactive),103%,-0.469 (inactive),-1.5e-06 (inactive),0.00728 (inactive),19.2% (inactive),-29.6% (inactive)
COc1cc(SC)ccc1C(=O)Nc1ccon1,461,-10.3% (inactive),-0.3% (inactive),93%,20.1% (inactive),91.2%,-0.608 (inactive),2.8e-05 (inactive),0.00729 (inactive),-57.7% (inactive),-144% (inactive)
COc1ccc(NC(=O)c2cc(C(C)C)on2)c(OC)c1,568,-11.1% (inactive),33.2% (inactive),100%,7.6% (inactive),107%,-0.576 (inactive),-1.2e-05 (inactive),0.00755 (inactive),-35.5% (inactive),-63.9% (inactive)
COc1ccc2c(c1)OC(O)(C(F)F)CC2=O (stereo not drawn),406,1.5% (inactive),5.7% (inactive),91.2%,-205% (inactive),96.2%,-0.398 (inactive),2.1e-05 (inactive),0.00381 (inactive),6.89% (inactive),28.4% (inactive)
O=C(CSc1nnnn1-c1ccc2c(c1)OCO2)NCc1cccs1,240,4.8% (inactive),2.8% (inactive),90.3%,-66.6% (inactive),98.8%,-0.447 (inactive),9.8e-06 (inactive),0.00659 (inactive),33.3% (inactive),-10.4% (inactive)
COc1ccc(-c2nnc(SCC(=O)NC(C)c3ccccc3)o2)cc1 (stereo not drawn),617,4.4% (inactive),-59% (inactive),104%,-7.4% (inactive),111%,-0.593 (inactive),-2.5e-05 (inactive),0.00661 (inactive),5.82% (inactive),18.9% (inactive)
CN(C(=O)Cn1c(=O)n(CCCCC(=O)NC2CCCC2)c(=O)c2ccccc21)C1CCCCC1,347,-1.2% (inactive),-6.6% (inactive),107%,-15.5% (inactive),117%,-0.478 (inactive),1.3e-07 (inactive),0.00575 (inactive),16.4% (inactive),25.2% (inactive)
O=C(OCc1ccccc1F)c1ccc2c(c1)OCCO2,372,3.4% (inactive),-14.1% (inactive),103%,-0.9% (inactive),90.8%,-0.448 (inactive),-8.7e-06 (inactive),0.00627 (inactive),-0.266% (inactive),-113% (inactive)
